Measured values: ChEMBL document CHEMBL3988442, “University of Dundee, Small-Polar-MMV Screening Library” (2021)
For some assays here: Measured potencies and affinities stand elsewhere.

What was measured:
Set-up in all cases: scale not given: direction of the effect not stated beside the values
[1] = target: Protein translocase subunit SecA (Escherichia coli (strain K12)) (UniProt P10408); test: Assay to Identify E. coli SecA ATPase Inhibitors; format: functional; details: 30 µM
[2] = target: T1, Ubiquitin-activating enzyme e1, putative (Leishmania donovani (strain BPK282A1)) (UniProt E9BSI1); test: Leishmania donovani Ubiquitin Activating Enzyme (LdE1); format: functional; details: 30 µM
T1 sequence (whole entry): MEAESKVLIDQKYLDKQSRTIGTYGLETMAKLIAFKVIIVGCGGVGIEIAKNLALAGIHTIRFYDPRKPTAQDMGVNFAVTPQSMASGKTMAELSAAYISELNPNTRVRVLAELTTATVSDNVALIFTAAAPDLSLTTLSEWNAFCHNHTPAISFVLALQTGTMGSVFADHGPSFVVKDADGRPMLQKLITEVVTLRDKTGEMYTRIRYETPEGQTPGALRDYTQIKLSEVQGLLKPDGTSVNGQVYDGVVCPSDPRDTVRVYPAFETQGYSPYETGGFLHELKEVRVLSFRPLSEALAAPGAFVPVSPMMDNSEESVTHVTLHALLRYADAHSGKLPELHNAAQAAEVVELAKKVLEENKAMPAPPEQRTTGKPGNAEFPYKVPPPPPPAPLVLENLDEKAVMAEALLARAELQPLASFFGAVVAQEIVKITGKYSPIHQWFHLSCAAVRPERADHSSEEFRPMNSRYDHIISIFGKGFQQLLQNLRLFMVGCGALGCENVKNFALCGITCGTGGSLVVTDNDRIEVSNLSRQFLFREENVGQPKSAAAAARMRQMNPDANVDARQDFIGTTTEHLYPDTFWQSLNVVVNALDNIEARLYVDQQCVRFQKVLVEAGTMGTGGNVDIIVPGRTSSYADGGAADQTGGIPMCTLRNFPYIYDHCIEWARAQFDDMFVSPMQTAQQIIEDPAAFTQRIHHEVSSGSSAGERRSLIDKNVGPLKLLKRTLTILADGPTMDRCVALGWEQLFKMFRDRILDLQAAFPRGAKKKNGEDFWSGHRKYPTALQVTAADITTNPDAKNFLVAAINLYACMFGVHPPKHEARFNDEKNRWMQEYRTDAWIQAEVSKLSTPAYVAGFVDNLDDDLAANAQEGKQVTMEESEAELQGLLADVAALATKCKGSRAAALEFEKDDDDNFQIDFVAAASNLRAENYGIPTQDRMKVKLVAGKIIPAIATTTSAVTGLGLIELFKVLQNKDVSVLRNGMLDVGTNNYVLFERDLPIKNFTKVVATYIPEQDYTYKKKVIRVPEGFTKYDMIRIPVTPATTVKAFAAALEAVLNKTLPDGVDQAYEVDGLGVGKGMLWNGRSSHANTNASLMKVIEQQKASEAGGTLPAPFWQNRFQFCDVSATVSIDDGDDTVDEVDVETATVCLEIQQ

[3] = target: AMP-activated protein kinase, AMPK (Homo sapiens) (UniProt P54646+O43741+P54619+Q9UGJ0+Q9Y478+Q13131+Q9UGI9); test: AMP-dependent Kinase enzyme assay. An in vitro enzyme assay that detects ADP turnover that is directly proportional to AMPK activity. This uses naive AMPK that is activated during the assay with MK-8722; format: functional; details: 30 µM
[4] = target: Sialic acid-binding Ig-like lectin 9 (Homo sapiens) (UniProt Q9Y336); test: Hs-Siglec9 ALPHAscreen SOP 20170721; details: 10 µM
Sequence of Sialic acid-binding Ig-like lectin 9 (Homo sapiens) (Q9Y336 whole entry): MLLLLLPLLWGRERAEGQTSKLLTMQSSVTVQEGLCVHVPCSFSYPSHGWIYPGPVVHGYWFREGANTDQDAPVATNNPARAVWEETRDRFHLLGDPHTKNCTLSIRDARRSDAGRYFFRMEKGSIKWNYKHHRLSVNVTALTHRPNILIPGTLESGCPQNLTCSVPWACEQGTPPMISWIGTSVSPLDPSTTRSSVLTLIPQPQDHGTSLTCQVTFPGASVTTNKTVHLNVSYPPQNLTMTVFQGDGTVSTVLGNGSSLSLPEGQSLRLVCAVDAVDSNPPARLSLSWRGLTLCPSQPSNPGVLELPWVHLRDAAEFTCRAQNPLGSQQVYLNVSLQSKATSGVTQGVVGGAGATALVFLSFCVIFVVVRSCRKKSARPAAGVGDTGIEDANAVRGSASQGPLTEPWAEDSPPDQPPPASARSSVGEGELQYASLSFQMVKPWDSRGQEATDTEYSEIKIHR

Trypanosoma cruzi = test: Trypanosoma cruzi phosphomannomutase and mannose-1-phosphate guanylyltransferase assay; format: functional; details: 10 µM
[5] = target: T2, Arginase-2, mitochondrial (Homo sapiens) (UniProt P78540); test: in vitro enzyme assay to detect the production of urea directly proportional to the activity of Arginase II; format: functional; details: 33.3 µM; further: in the data most compounds retested in dose-response had high values
T2 sequence (whole entry): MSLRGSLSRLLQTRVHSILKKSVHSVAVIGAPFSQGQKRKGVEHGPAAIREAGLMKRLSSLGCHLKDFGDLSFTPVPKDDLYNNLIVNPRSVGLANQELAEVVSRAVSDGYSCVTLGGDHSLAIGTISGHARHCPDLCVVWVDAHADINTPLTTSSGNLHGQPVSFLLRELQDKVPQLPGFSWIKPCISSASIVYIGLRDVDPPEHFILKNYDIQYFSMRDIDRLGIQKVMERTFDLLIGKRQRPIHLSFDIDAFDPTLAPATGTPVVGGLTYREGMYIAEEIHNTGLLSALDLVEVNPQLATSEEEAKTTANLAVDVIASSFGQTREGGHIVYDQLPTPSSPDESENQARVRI

[6] = target: T3, Proteasome subunit beta (Trypanosoma cruzi) (UniProt O96673); test: Trypanosoma cruzi proteasome chymotrypsin-like activity (TcProtChymo) assay.; further: in the data most compounds retested in dose-response had high values; format: functional; details: 9.37 µM
T3 sequence (whole entry): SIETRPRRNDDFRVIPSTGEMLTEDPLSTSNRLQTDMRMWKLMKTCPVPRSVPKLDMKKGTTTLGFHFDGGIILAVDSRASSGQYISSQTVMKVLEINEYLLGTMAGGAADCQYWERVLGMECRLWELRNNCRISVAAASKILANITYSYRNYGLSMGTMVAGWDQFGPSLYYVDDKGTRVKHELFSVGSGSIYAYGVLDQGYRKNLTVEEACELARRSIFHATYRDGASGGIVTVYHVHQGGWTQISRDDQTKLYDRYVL

Homo sapiens = species on record: Homo sapiens; test: To identify inhibition of the IFN signalling (Jak-Stat) pathway via expression of an eGFP reporter gene under the control of an IFN-stimulated response element (ISRE) containing MxA promoter.; format: functional; details: 30 µM
[7] = target: T4, Tyrosyl-tRNA synthetase, putative (Trypanosoma cruzi (strain CL Brener)) (UniProt Q4DSP6); test: Trypanosoma cruzi tyrosyl tRNA synthetase (TcYRS) _High Tyrosine SOP; format: functional; details: 30 µM; further: in the data most compounds retested in dose-response had high values
T4 sequence (whole entry): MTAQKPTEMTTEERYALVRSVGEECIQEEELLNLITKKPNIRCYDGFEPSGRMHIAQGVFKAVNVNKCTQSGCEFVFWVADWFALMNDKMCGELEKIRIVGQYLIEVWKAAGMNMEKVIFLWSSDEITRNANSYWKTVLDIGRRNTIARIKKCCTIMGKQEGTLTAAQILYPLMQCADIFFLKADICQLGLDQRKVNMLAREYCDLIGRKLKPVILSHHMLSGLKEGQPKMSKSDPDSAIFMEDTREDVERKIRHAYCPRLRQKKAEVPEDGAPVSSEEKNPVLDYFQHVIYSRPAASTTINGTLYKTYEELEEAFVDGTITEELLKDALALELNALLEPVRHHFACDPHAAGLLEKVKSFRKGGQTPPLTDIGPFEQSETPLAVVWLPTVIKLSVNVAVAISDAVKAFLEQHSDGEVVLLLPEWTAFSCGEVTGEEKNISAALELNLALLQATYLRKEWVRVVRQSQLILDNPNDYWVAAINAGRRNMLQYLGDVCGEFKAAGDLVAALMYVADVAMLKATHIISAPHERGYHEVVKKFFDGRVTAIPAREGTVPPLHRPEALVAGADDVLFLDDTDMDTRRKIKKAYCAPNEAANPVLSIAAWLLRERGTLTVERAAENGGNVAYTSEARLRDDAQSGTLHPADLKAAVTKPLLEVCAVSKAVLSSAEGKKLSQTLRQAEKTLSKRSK

[8] = target: T4, Tyrosyl-tRNA synthetase, putative (Trypanosoma cruzi (strain CL Brener)); test: Trypanosoma cruzi tyrosyl tRNA synthetase (TcYRS) SOP; format: functional; details: 30 µM
[9] = target: Chromo domain-containing protein 1 (Saccharomyces cerevisiae (strain ATCC 204508 / S288c) (Baker's yeast)) (UniProt P32657); test: ScCHD-1 Enzyme Inhibition Assay; format: functional; details: 30 µM; further: in the data most compounds retested in dose-response had high values
Sequence of Chromo domain-containing protein 1 (Saccharomyces cerevisiae (strain ATCC 204508 / S288c) (Baker's yeast)) (P32657 whole entry, the tested form may be a part): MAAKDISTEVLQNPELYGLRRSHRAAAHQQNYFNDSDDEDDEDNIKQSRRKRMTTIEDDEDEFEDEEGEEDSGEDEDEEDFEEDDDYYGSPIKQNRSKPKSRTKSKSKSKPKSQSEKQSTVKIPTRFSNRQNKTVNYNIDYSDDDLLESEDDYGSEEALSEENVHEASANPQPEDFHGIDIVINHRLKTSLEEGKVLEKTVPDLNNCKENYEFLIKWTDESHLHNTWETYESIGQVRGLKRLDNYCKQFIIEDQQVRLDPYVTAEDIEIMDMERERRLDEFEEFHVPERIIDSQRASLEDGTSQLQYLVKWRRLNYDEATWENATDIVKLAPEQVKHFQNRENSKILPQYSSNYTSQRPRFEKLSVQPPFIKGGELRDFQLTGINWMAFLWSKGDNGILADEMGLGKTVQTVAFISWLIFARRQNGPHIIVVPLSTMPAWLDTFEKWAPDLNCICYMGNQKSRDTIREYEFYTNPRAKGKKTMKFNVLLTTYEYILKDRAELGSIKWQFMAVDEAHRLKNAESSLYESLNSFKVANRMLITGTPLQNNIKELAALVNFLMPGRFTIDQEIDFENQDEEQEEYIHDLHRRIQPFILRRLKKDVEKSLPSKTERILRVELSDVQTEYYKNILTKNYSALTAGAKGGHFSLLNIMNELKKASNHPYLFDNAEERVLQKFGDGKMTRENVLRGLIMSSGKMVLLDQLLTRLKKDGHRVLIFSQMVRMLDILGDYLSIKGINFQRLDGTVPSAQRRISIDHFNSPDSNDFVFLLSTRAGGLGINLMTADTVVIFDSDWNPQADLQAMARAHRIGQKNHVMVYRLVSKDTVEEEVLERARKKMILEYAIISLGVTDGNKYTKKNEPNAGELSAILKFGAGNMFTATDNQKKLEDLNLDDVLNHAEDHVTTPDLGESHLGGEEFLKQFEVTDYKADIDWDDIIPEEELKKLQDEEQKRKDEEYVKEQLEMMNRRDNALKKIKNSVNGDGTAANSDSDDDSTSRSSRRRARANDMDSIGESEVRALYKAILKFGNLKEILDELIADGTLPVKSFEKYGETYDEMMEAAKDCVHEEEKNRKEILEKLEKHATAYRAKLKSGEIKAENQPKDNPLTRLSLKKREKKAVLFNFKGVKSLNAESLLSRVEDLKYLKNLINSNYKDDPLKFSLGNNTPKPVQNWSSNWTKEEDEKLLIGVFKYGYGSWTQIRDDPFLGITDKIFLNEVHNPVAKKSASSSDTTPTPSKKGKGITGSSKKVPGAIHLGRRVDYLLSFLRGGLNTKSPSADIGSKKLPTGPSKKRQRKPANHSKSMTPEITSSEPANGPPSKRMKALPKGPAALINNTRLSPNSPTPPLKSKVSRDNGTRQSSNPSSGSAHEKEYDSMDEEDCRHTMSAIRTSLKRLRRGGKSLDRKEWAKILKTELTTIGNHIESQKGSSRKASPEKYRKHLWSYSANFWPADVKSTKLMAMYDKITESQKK

Sequence of Protein translocase subunit SecA (Escherichia coli (strain K12)) (P10408 whole entry): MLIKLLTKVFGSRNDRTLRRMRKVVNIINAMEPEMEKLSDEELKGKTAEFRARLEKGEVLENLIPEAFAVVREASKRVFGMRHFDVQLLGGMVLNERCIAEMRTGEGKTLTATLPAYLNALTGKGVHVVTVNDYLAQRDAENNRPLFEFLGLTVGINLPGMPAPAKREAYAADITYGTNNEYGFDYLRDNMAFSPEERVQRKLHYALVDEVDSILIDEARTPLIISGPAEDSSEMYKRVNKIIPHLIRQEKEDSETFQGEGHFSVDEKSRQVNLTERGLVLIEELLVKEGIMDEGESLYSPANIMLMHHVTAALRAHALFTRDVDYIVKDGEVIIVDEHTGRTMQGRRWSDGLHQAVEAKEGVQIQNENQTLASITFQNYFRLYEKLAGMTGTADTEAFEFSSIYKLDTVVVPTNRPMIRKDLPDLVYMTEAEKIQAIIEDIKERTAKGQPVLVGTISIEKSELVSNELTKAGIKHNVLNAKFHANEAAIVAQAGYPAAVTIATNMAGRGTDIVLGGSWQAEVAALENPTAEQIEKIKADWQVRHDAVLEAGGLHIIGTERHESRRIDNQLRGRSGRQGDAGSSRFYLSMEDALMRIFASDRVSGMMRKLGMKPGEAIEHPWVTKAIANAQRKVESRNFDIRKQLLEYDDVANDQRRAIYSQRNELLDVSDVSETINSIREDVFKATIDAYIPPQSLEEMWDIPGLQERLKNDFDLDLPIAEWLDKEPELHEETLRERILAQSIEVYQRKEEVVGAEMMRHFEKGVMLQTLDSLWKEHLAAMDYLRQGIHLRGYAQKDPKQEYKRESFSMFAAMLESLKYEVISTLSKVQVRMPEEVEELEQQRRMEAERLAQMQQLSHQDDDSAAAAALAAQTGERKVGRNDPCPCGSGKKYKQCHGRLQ

| SMILES | Percent Effect [1] | Percent Effect [2] | Percent Effect [3] | Percent Effect [4] | Percent Effect (Trypanosoma cruzi) | Percent Effect [5] | Percent Effect [6] | Percent Effect (Homo sapiens) | Percent Effect [7] | Percent Effect [8] | Percent Effect [9] |
| --- | --- | --- | --- | --- | --- | --- | --- | --- | --- | --- | --- |
| CNC(=O)NC(=O)CN1CCC(c2c[nH]c3ccc(OC)cc23)CC1 | -5.27% | 10.7% | -5.74% | 22.2% | 0.292% | 4.69% | 12.4% | 7.02% | 9.29% | 18.5% | -8.18% |
| COCC1c2c(cnn2CC2CC2)CCN1Cc1nccs1 (configuration not stated) | -2.49% | 13.3% | -1.8% | 5.98% | -4.05% | -26% | 12.1% | -5.9% | 4.17% | 20% | -6.08% |
| Cn1ccnc1CN1CCN(CC(O)c2ccc(F)c(F)c2)CC1 (configuration not stated) | -8.39% | 10.4% | -6.83% | -0.647% | -6.93% | 1.42% | 0.507% | 29.6% | 0% | -2.44% | -2.48% |
| O=C(c1cccc(CNS(=O)(=O)c2ccccc2F)c1)N1CCCC1 | -3.56% | 15.6% | 1.76% | 3.25% | 2.25% | 0.21% | 5.25% | 24.1% | 5.71% | 18.8% | -5.99% |
| Cc1cccc2c1OCCC2NCc1c(C)nn(C)c1N(C)C (configuration not stated) | 1.41% | 18.4% | -5.71% | 0.779% | -3.95% | 7.28% | 16.9% | 24.8% | 1.47% | 7.32% | -18.2% |
| COc1ccc(C(=O)N2Cc3c(Cn4ccnc4)nn(C)c3C2)cc1 | -2.78% | 8% | 5.76% | -5.42% | 3.15% | -1.63% | 12.1% | 7.14% | 5.32% | 11.5% | -3.95% |
| O=C1CC(N(C(=O)c2ccc3[nH]c4c(c3c2)CCCC4)C2CC2)C(=O)N1 (configuration not stated) | -1.37% | 27.9% | -6.86% | -8.64% | 6.33% | -3.8% | 19.7% | -7.55% | 7.39% | 24.1% | -8.05% |
| Clc1ccc2cccnc2c1CN1CCCC(Cn2cncn2)C1 (configuration not stated) | -4.92% | 0% | -3.69% | 7.75% | 0.279% | 1.66% | 12% | 18.1% | 7.92% | 13.4% | 3.69% |
| CCOC(=O)CCCNC(=O)CN1CCN(c2ncccn2)CC1 | -2.22% | 7.79% | -1.07% | 5.04% | -3.64% | -112% | 17.5% | 2.75% | 5.38% | 8.64% | -0.631% |
| Cc1nc(COC[C@@H]2CC[C@H]3[C@H](CCN3c3ncccn3)O2)cs1 | -0.526% | 0% | -0.411% | 3.43% | -0.394% | 4.89% | 15.2% | 8.36% | 4.25% | 1.28% | 2.8% |
| Cc1cc(C[C@@H]2COC[C@H]2NCc2ccc(Br)s2)on1 | -7.36% | 1.35% | 9.27% | -0.828% | -2.77% | -7.19% | -1.72% | 31.8% | -2.15% | -3.9% | -6.34% |
| CN1CCCc2cc(CNC(=O)c3ccc(NC4CC4)nc3)ccc21 | -1.41% | 6.33% | 52% | 6.12% | -0.923% | 2.8% | 0.515% | -2.19% | 6.25% | 10.1% | -6.23% |
| CNc1cc2c(nn1)CCN(C(=O)c1cccc3c1OCO3)C2 | -5.03% | 5.2% | -9.97% | 7.76% | 3.75% | 2.49% | -5.07% | -5.98% | 4.85% | 7.32% | -2.55% |
| CC(C)[C@H](NC(=O)NC1CCS(=O)(=O)C1)C(=O)Nc1cccnc1 (some centres not stated) | 1.55% | 9.33% | -0.824% | -4.96% | -3.34% | -8.28% | 13.1% | 17.4% | 3.17% | 12.8% | -7.36% |
| CN(C)C(=O)CN1C[C@@H]2CC[C@H](C1)N(C(=O)CCn1cncn1)C2 | -2.58% | 5.41% | -3.51% | 3.26% | -1.16% | -0.952% | 2.76% | -15.8% | 6.88% | 9.76% | -3.62% |
| O=C(NCCNc1ncccn1)c1ccc(-c2ccco2)[nH]c1=O | -5.27% | 27% | -6.43% | 9.97% | 1.23% | -11.6% | 15.9% | 6.48% | 8.37% | 23.5% | -11.4% |
| CCCn1[nH]cc/c1=N\C(=O)CN1CCn2c(nnc2C2CC2)C1 | -2.72% | 21.1% | -11.3% | -5.47% | -4.13% | 3.83% | 16.5% | 22.7% | 5.39% | 9.76% | -10.1% |
| CCn1c(C(=O)N2CCN(CC(C)O)CC2)cc2ccccc21 (configuration not stated) | -8.12% | 7.79% | -6.74% | 7.69% | 10.1% | -1.78% | 6.42% | -0.229% | 3.88% | 21.9% | -10.6% |
| c1ccc(-c2nccc(CNCC3CCCN3c3cccnn3)n2)cc1 (configuration not stated) | -3.71% | -18.4% | 3.25% | -4.68% | -0.94% | 0.383% | -0.501% | 20.1% | 6.37% | -2.44% | 11.3% |
| CCOc1ccc(NC(=O)c2cnc(N3CCCC3)nc2C)cc1 | -4.12% | 5.2% | -3.01% | -0.674% | 1.48% | 3.23% | 5.22% | 11.8% | 4.23% | 16.7% | -8.66% |
| O=C(Cc1cccc(F)c1)NCCNCc1cccc(O)c1 | -1.42% | -5.2% | 13.5% | 6.95% | 0.749% | 3.56% | -0.169% | 3.07% | 8.74% | 12.2% | -4.75% |
| CNC(=O)CS(=O)(=O)C1CCN(S(=O)(=O)c2ccccc2Br)CC1 | 1.17% | 0% | 4.03% | 13.4% | 4.5% | 5.46% | 2.31% | 26.1% | 1.07% | 2.5% | -0.751% |
